Test results reported in ChEMBL document CHEMBL4513146, “CO-ADD screening of Karazin Kharkiv National University (Ukraine) compounds”.
Results with a measured potency or affinity are listed apart.

tested on: Candida albicans; settings: Concentration 32 ug.mL-1; ASSAY_TEST Inhibition of Fungal Growth; detection method Absorption (OD530)

Row | Compound | Inhibition
1 | Cc1ccc(Oc2nccn3c(=O)n(CC(=O)Nc4cccc(Br)c4)nc23)cc1 | 24.3%
2 | Cc1ccc(CNC(=O)Cn2nc3ccc(SCc4ccc(Cl)cc4)nn3c2=O)cc1 | 20.24%
3 | Cc1[nH]c2ccccc2c1C(=O)CSc1nnc2c(=O)n(-c3ccccc3)ccn12 | 0.47%
4 | CCc1nnc2ccc(S(=O)(=O)N(Cc3ccc(F)cc3)c3ccccc3)cn12 | -0.14%
5 | CCc1nnc2c(=O)n(CC(=O)Nc3ccc(NC(C)=O)cc3)c3ccccc3n12 | 5.77%
6 | CCc1nnc2c(SCC(=O)NCc3ccccc3Cl)nc3ccccc3n12 | 1.39%
7 | N#CCn1nc2n(CCC(=O)NC3CCCCC3)c(=O)c3ccccc3n2c1=O | 1.95%
8 | CCc1cccc(NC(=O)Cn2nc3nc(N4CCCCCC4)ccn3c2=O)c1 | 0.8%
9 | CCc1ccc(NC(=O)Cn2nc3c4cc(-c5ccc(C)c(C)c5)nn4ccn3c2=O)cc1 | 21.77%
10 | COc1ccc(-c2cc3c4nn(CC(=O)NCc5ccccc5Cl)c(=O)n4ccn3n2)cc1 | 1.1%
11 | O=C(CSc1nnc2c(=O)n(-c3ccc(F)c(F)c3)ccn12)c1ccccc1Cl | 3.43%
12 | COc1ccc(CN(c2cc(C)cc(C)c2)S(=O)(=O)c2cccn3c(C)nnc23)cc1 | 2.31%
13 | Cc1ccc(-c2ccc3nn(Cc4ccc(F)cc4Cl)c(=O)n3n2)cc1C | -0.6%
14 | COc1ccc(Cl)cc1NC(=O)Cn1nc2c3cc(-c4ccc(C)c(C)c4)nn3ccn2c1=O | 12.28%
15 | COc1ccc(-c2cc3c4nn(CC(=O)Nc5ccc(OC)c(Cl)c5)c(=O)n4ccn3n2)cc1 | 32.01%
16 | Cc1cccc(NC(=O)CSc2nnc3c4cc(-c5ccc(F)cc5)nn4ccn23)c1C | 1.75%
17 | O=C(Cn1nc2n(Cc3ccccc3)c(=O)c3ccccc3n2c1=O)Nc1ccc2c(c1)OCO2 | 0.36%
18 | O=c1c2nnc(SCc3ccccc3Cl)n2ccn1-c1ccc(F)c(F)c1 | 3.72%
19 | Cc1ccc(NC(=O)Cn2nc3ccc(-c4ccc(Cl)cc4)nn3c2=O)cc1 | 1.61%
20 | O=C(CSc1nc2ccccc2n2cnnc12)Nc1ccc2c(c1)OCO2 | 2.55%
21 | Cc1ccc(-c2nc(CSc3nc4ccccc4n4c(C(C)C)nnc34)c(C)o2)cc1 | 2.71%
22 | CCCCc1ccc(NC(=O)Cn2nc3c(Sc4ccccc4)nccn3c2=O)cc1 | 28.09%
23 | Cc1cccc(NC(=O)Cn2nc3ccc(-c4ccc(Cl)cc4)nn3c2=O)c1 | 3.82%
24 | COc1cc(NC(=O)Cn2nc3c4c5c(sc4ncn3c2=O)CCCC5)cc(OC)c1 | 7.26%
25 | CCOC(=O)C1CCCN(C(=O)Cn2nc3n(CC(C)C)c(=O)c4sccc4n3c2=O)C1 (stereo not given) | -1.48%

tested on: Cryptococcus neoformans; settings: Concentration 32 ug.mL-1; ASSAY_TEST Inhibition of Fungal Growth; detection method Resazurin; Absorption (OD600-OD570); plate type 384well; NBS; CORNING #3640

Row | Compound | Inhibition
26 | CCCCn1c(=O)c2sccc2n2c(CCC(=O)NC(C)C34CC5CC(CC(C5)C3)C4)nnc12 (stereo not given) | -27.66%
27 | O=C(Cn1nc2c(Oc3ccccc3)nccn2c1=O)Nc1ccc(F)cc1Cl | -10.04%
28 | COC(=O)c1ccc(NC(=O)Cn2nc3c(Oc4cccc(OC)c4)nccn3c2=O)cc1 | -6.09%
29 | N#CCn1nc2n(Cc3ccc(F)cc3)c(=O)c3ccccc3n2c1=O | -7.73%
30 | O=c1c2nnc(-c3cccc([N+](=O)[O-])c3)n2ccn1-c1ccc(F)cc1 | -10.38%
31 | COc1cccc(-n2ccn3c(SCC(=O)c4cc(C)ccc4C)nnc3c2=O)c1 | -12.08%
32 | CCCN(C)c1nccn2c(=O)n(CC(=O)Nc3ccc(F)cc3)nc12 | -8.83%
33 | COc1cccc(Oc2nccn3c(=O)n(CC(=O)Nc4cc(F)ccc4F)nc23)c1 | -8.45%
34 | O=C(Cn1nc2ccc(C(=O)NCc3ccccc3)cn2c1=O)Nc1ccc(Br)cc1 | -19.25%
35 | N#Cc1cccc(NC(=O)Cn2nc3c(Oc4ccccc4)nccn3c2=O)c1 | -6.48%
36 | COc1cc(NC(=O)Cn2nc3c(N4CCCC4)nccn3c2=O)cc(OC)c1 | -4.76%
37 | CC(C)c1nnc2c(SCC(=O)Nc3ccc(C#N)cc3)nc3ccccc3n12 | -7.9%
38 | CCOc1ccc(-n2ccn3c(SC(CC)C(=O)Nc4ccc(C(C)C)cc4)nnc3c2=O)cc1 (stereo not given) | -12.9%
39 | CC(C)CCn1c(=O)c2ccc(C(=O)NC3CCCC3)cc2n2c(=O)n(CC#N)nc12 | -21.13%
40 | COc1cccc(CN(c2cc(F)cc(F)c2)S(=O)(=O)c2ccc3nnc(C)n3c2)c1 | -5.08%
41 | Cc1ccc(Oc2nccn3c(=O)n(CC(=O)Nc4cccc(Br)c4)nc23)cc1 | -18.68%
42 | Cc1ccc(CNC(=O)Cn2nc3ccc(SCc4ccc(Cl)cc4)nn3c2=O)cc1 | -27.26%
43 | Cc1[nH]c2ccccc2c1C(=O)CSc1nnc2c(=O)n(-c3ccccc3)ccn12 | -10.08%
44 | CCc1nnc2ccc(S(=O)(=O)N(Cc3ccc(F)cc3)c3ccccc3)cn12 | -7.1%
45 | CCc1nnc2c(=O)n(CC(=O)Nc3ccc(NC(C)=O)cc3)c3ccccc3n12 | -14.46%

Row | Compound | Inhibition
46 | CCc1nnc2c(SCC(=O)NCc3ccccc3Cl)nc3ccccc3n12 | -17.43%
47 | N#CCn1nc2n(CCC(=O)NC3CCCCC3)c(=O)c3ccccc3n2c1=O | 1.45%
48 | CCc1cccc(NC(=O)Cn2nc3nc(N4CCCCCC4)ccn3c2=O)c1 | -9.37%
49 | CCc1ccc(NC(=O)Cn2nc3c4cc(-c5ccc(C)c(C)c5)nn4ccn3c2=O)cc1 | -12.06%
50 | COc1ccc(-c2cc3c4nn(CC(=O)NCc5ccccc5Cl)c(=O)n4ccn3n2)cc1 | -29.87%
51 | O=C(CSc1nnc2c(=O)n(-c3ccc(F)c(F)c3)ccn12)c1ccccc1Cl | -7.06%
52 | COc1ccc(CN(c2cc(C)cc(C)c2)S(=O)(=O)c2cccn3c(C)nnc23)cc1 | -5.62%
53 | Cc1ccc(-c2ccc3nn(Cc4ccc(F)cc4Cl)c(=O)n3n2)cc1C | -24.45%
54 | COc1ccc(Cl)cc1NC(=O)Cn1nc2c3cc(-c4ccc(C)c(C)c4)nn3ccn2c1=O | -11.29%
55 | COc1ccc(-c2cc3c4nn(CC(=O)Nc5ccc(OC)c(Cl)c5)c(=O)n4ccn3n2)cc1 | -18.43%
56 | Cc1cccc(NC(=O)CSc2nnc3c4cc(-c5ccc(F)cc5)nn4ccn23)c1C | -21.34%
57 | O=C(Cn1nc2n(Cc3ccccc3)c(=O)c3ccccc3n2c1=O)Nc1ccc2c(c1)OCO2 | -11.06%
58 | O=c1c2nnc(SCc3ccccc3Cl)n2ccn1-c1ccc(F)c(F)c1 | -8.25%
59 | Cc1ccc(NC(=O)Cn2nc3ccc(-c4ccc(Cl)cc4)nn3c2=O)cc1 | -4.05%
60 | O=C(CSc1nc2ccccc2n2cnnc12)Nc1ccc2c(c1)OCO2 | -24.91%
61 | Cc1ccc(-c2nc(CSc3nc4ccccc4n4c(C(C)C)nnc34)c(C)o2)cc1 | -13.81%
62 | CCCCc1ccc(NC(=O)Cn2nc3c(Sc4ccccc4)nccn3c2=O)cc1 | -10.74%
63 | Cc1cccc(NC(=O)Cn2nc3ccc(-c4ccc(Cl)cc4)nn3c2=O)c1 | -6.79%
64 | COc1cc(NC(=O)Cn2nc3c4c5c(sc4ncn3c2=O)CCCC5)cc(OC)c1 | -16.68%
65 | CCOC(=O)C1CCCN(C(=O)Cn2nc3n(CC(C)C)c(=O)c4sccc4n3c2=O)C1 (stereo not given) | -14.07%
